Results on nine sequences are retold here after PMC11006913.

Holding throughout (test): PBM; 200 nM protein, PBS
Common to all, as to settings: dsDNA, one strand shown

For assay [1], the target named is HESX1 (Homo sapiens, UniProt Q9UBX0 95-180, R165K).
Assay [2] addresses HESX1 (Homo sapiens, UniProt Q9UBX0 95-180).
Assay [3] has as its target HESX1 (Homo sapiens, UniProt Q9UBX0 95-180, R109Q).
The target in assay [4] is HESX1 (Homo sapiens, UniProt Q9UBX0 95-180, P111T).
For assay [5], the target named is HESX1 (Homo sapiens, UniProt Q9UBX0 95-180, F115L).
HESX1 (Homo sapiens, UniProt Q9UBX0 95-180, F115L), sequence (Q9UBX0 95-180 F115L): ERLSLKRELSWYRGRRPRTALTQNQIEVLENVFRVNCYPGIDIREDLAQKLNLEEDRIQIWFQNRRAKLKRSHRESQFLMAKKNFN
For assay [6], the target named is ALX3 (Homo sapiens, UniProt O95076 139-225, N203Q).
ALX3 (Homo sapiens, UniProt O95076 139-225, N203Q), sequence (O95076 139-225 N203Q): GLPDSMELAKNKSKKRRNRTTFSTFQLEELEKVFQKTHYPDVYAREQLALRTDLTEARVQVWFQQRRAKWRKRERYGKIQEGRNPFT
Assay [7] has as its target ALX3 (Homo sapiens, UniProt O95076 139-225).
Assay [8] concerns the target ALX3 (Homo sapiens, UniProt O95076 139-225, L168Q).
The target of assay [9] is ALX3 (Homo sapiens, UniProt O95076 139-225, L168V).
ALX3 (Homo sapiens, UniProt O95076 139-225, L168V), sequence (O95076 139-225 L168V): as the sequence (O95076 139-225 N203Q) above, with L30V, Q65N counted along it
Assay [10] deals with ALX3 (Homo sapiens, UniProt O95076 139-225, N203S).
ALX3 (Homo sapiens, UniProt O95076 139-225, N203S), sequence (O95076 139-225 N203S): as the sequence (O95076 139-225 N203Q) above, with Q65S counted along it
In assay [11] the target is VAX1 (Homo sapiens, UniProt Q5SQQ9 86-172).
VAX1 (Homo sapiens, UniProt Q5SQQ9 86-172), sequence (Q5SQQ9 86-172): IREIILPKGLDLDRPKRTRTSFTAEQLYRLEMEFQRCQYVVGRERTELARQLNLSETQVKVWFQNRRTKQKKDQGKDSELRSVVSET
The target in assay [12] is VAX1 (Homo sapiens, UniProt Q5SQQ9 86-172, T142I).
VAX1 (Homo sapiens, UniProt Q5SQQ9 86-172, T142I), sequence (Q5SQQ9 86-172 T142I): as the sequence (Q5SQQ9 86-172) above, with T57I counted along it
In assay [13] the target is VAX1 (Homo sapiens, UniProt Q5SQQ9 86-172, K157R).
VAX1 (Homo sapiens, UniProt Q5SQQ9 86-172, K157R), sequence (Q5SQQ9 86-172 K157R): as the sequence (Q5SQQ9 86-172) above, with K72R counted along it
In assay [14] the target is ALX1 (Homo sapiens, UniProt Q15699 118-204, L144V).
ALX1 (Homo sapiens, UniProt Q15699 118-204, L144V), sequence (Q15699 118-204 L144V): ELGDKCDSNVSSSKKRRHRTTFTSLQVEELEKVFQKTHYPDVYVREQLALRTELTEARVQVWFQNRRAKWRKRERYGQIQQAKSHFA
Assay [15] addresses ALX1 (Homo sapiens, UniProt Q15699 118-204, L144R).
Assay [16] concerns the target ALX1 (Homo sapiens, UniProt Q15699 118-204).

HESX1 (Homo sapiens, UniProt Q9UBX0 95-180), sequence (Q9UBX0 95-180): as the sequence (Q9UBX0 95-180 F115L) above, with L21F counted along it
HESX1 (Homo sapiens, UniProt Q9UBX0 95-180, R109Q), sequence (Q9UBX0 95-180 R109Q): as the sequence (Q9UBX0 95-180 F115L) above, with R15Q, L21F counted along it
HESX1 (Homo sapiens, UniProt Q9UBX0 95-180, P111T), sequence (Q9UBX0 95-180 P111T): as the sequence (Q9UBX0 95-180 F115L) above, with P17T, L21F counted along it
HESX1 (Homo sapiens, UniProt Q9UBX0 95-180, R165K), sequence (Q9UBX0 95-180 R165K): as the sequence (Q9UBX0 95-180 F115L) above, with L21F, R71K counted along it
ALX3 (Homo sapiens, UniProt O95076 139-225), sequence (O95076 139-225): as the sequence (O95076 139-225 N203Q) above, with Q65N counted along it
ALX1 (Homo sapiens, UniProt Q15699 118-204), sequence (Q15699 118-204): as the sequence (Q15699 118-204 L144V) above, with V27L counted along it
ALX3 (Homo sapiens, UniProt O95076 139-225, L168Q), sequence (O95076 139-225 L168Q): as the sequence (O95076 139-225 N203Q) above, with L30Q, Q65N counted along it
ALX1 (Homo sapiens, UniProt Q15699 118-204, L144R), sequence (Q15699 118-204 L144R): as the sequence (Q15699 118-204 L144V) above, with V27R counted along it

On to AGCCCGCG, for which the binding signal in the assay with HESX1 [1] was 6.57 upbm affinity estimate (log intensity, higher = more binding, comparable within an allelic series); in the assay with HESX1 [2], 6.54 upbm affinity estimate (log intensity, higher = more binding, comparable within an allelic series); with HESX1 [3] it was 6.6 upbm affinity estimate (log intensity, higher = more binding, comparable within an allelic series); in the assay with HESX1 [4], 6.57 upbm affinity estimate (log intensity, higher = more binding, comparable within an allelic series); in the assay with HESX1 [5] it was 6.48 upbm affinity estimate (log intensity, higher = more binding, comparable within an allelic series).
For GCCGAAAC, the binding signal with HESX1 [1] is 6.58 upbm affinity estimate (log intensity, higher = more binding, comparable within an allelic series); in the assay with HESX1 [2], 6.54 upbm affinity estimate (log intensity, higher = more binding, comparable within an allelic series); with HESX1 [3], 6.57 upbm affinity estimate (log intensity, higher = more binding, comparable within an allelic series); in the assay with HESX1 [4], 6.61 upbm affinity estimate (log intensity, higher = more binding, comparable within an allelic series); in the assay with HESX1 [5], 6.57 upbm affinity estimate (log intensity, higher = more binding, comparable within an allelic series).
On to AGAGGAGC, for which the binding signal is 6.5 upbm affinity estimate (log intensity, higher = more binding, comparable within an allelic series) in the assay with HESX1 [1]; 6.51 upbm affinity estimate (log intensity, higher = more binding, comparable within an allelic series) with HESX1 [2]; 6.44 upbm affinity estimate (log intensity, higher = more binding, comparable within an allelic series) with HESX1 [3]; 6.47 upbm affinity estimate (log intensity, higher = more binding, comparable within an allelic series) with HESX1 [4]; 6.59 upbm affinity estimate (log intensity, higher = more binding, comparable within an allelic series) with HESX1 [5].
For the sequence CAGAGTCA, the binding signal with HESX1 [1] was 6.47 upbm affinity estimate (log intensity, higher = more binding, comparable within an allelic series); with HESX1 [2], 6.43 upbm affinity estimate (log intensity, higher = more binding, comparable within an allelic series); with HESX1 [3], 6.67 upbm affinity estimate (log intensity, higher = more binding, comparable within an allelic series); in the assay with HESX1 [4] it was 6.59 upbm affinity estimate (log intensity, higher = more binding, comparable within an allelic series); with HESX1 [5], 6.54 upbm affinity estimate (log intensity, higher = more binding, comparable within an allelic series).
Consider AGATTGGG, for which the binding signal with HESX1 [1] is 7.4 upbm affinity estimate (log intensity, higher = more binding, comparable within an allelic series); with HESX1 [2], 7.61 upbm affinity estimate (log intensity, higher = more binding, comparable within an allelic series); with HESX1 [3], 7.3 upbm affinity estimate (log intensity, higher = more binding, comparable within an allelic series); in the assay with HESX1 [4], 7.23 upbm affinity estimate (log intensity, higher = more binding, comparable within an allelic series).
As for CCCGGAGG, the binding signal with HESX1 [1] is 6.31 upbm affinity estimate (log intensity, higher = more binding, comparable within an allelic series); with HESX1 [2], 6.31 upbm affinity estimate (log intensity, higher = more binding, comparable within an allelic series); in the assay with HESX1 [3] it was 6.41 upbm affinity estimate (log intensity, higher = more binding, comparable within an allelic series); in the assay with HESX1 [4], 6.39 upbm affinity estimate (log intensity, higher = more binding, comparable within an allelic series); in the assay with HESX1 [5] it was 6.42 upbm affinity estimate (log intensity, higher = more binding, comparable within an allelic series).
Turning to CGCCCAAG, the binding signal was 6.57 upbm affinity estimate (log intensity, higher = more binding, comparable within an allelic series) in the assay with HESX1 [1]; 6.59 upbm affinity estimate (log intensity, higher = more binding, comparable within an allelic series) with HESX1 [2]; 7.75 upbm affinity estimate (log intensity, higher = more binding, comparable within an allelic series) with ALX3 [6]; 7.67 upbm affinity estimate (log intensity, higher = more binding, comparable within an allelic series) with ALX3 [7]; 6.54 upbm affinity estimate (log intensity, higher = more binding, comparable within an allelic series) with HESX1 [3]; 7.8 upbm affinity estimate (log intensity, higher = more binding, comparable within an allelic series) in the assay with ALX3 [8]. In addition, the binding signal with HESX1 [4] was 6.5 upbm affinity estimate (log intensity, higher = more binding, comparable within an allelic series); in the assay with ALX3 [9], 7.74 upbm affinity estimate (log intensity, higher = more binding, comparable within an allelic series); with HESX1 [5] it was 6.55 upbm affinity estimate (log intensity, higher = more binding, comparable within an allelic series); with ALX3 [10] it was 7.78 upbm affinity estimate (log intensity, higher = more binding, comparable within an allelic series).
On to AGTCGCGC, for which the binding signal in the assay with HESX1 [1] is 6.38 upbm affinity estimate (log intensity, higher = more binding, comparable within an allelic series); in the assay with HESX1 [2] it was 6.32 upbm affinity estimate (log intensity, higher = more binding, comparable within an allelic series); with HESX1 [3], 6.51 upbm affinity estimate (log intensity, higher = more binding, comparable within an allelic series); with VAX1 [11], 7.29 upbm affinity estimate (log intensity, higher = more binding, comparable within an allelic series); in the assay with HESX1 [4], 6.45 upbm affinity estimate (log intensity, higher = more binding, comparable within an allelic series); in the assay with HESX1 [5], 6.58 upbm affinity estimate (log intensity, higher = more binding, comparable within an allelic series). For the same sequence, the binding signal in the assay with VAX1 [12] was 7.12 upbm affinity estimate (log intensity, higher = more binding, comparable within an allelic series); with VAX1 [13] it was 7.18 upbm affinity estimate (log intensity, higher = more binding, comparable within an allelic series).
As to CTGGGCTC, the binding signal is 6.43 upbm affinity estimate (log intensity, higher = more binding, comparable within an allelic series) with HESX1 [1]; 6.41 upbm affinity estimate (log intensity, higher = more binding, comparable within an allelic series) with HESX1 [2]; 6.37 upbm affinity estimate (log intensity, higher = more binding, comparable within an allelic series) with ALX1 [14]; 6.38 upbm affinity estimate (log intensity, higher = more binding, comparable within an allelic series) in the assay with ALX1 [15]; 6.43 upbm affinity estimate (log intensity, higher = more binding, comparable within an allelic series) with HESX1 [3]; 6.51 upbm affinity estimate (log intensity, higher = more binding, comparable within an allelic series) in the assay with HESX1 [4]. The binding signal in the assay with HESX1 [5] is 6.39 upbm affinity estimate (log intensity, higher = more binding, comparable within an allelic series); with ALX1 [16], 6.38 upbm affinity estimate (log intensity, higher = more binding, comparable within an allelic series).
